The values below come from PubChem BioAssay (EPA / NIEHS).

Molecules are shown by their SMILES. Calls of active or inactive are those of the source. How the source made its calls: active means hit-call score of the fitted dose curve at least 0.9, where 1 is the maximum; inactive means score below 0.9.

Experiment [1] can be described thus: CEETOX_H295R_ESTRADIOL: CeeTox H295R High-throughput Steroidogenesis Assay for Estradiol (AID 2283440).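 Further: estradiol secreted into medium quantified by LC-MS/MS after dansyl derivatisation.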 The note with it: actives raise or lower the signal. In a few lines:
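H295R, 48 h forskolin (10 uM) prestim → 48 h compound, 0.1% DMSO final. Estradiol in medium: MTBE extraction, dansyl chloride derivatization, LC-MS/MS. Fit bidirectional vs DMSO baseline; MTT viability in same wells.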

Experiment [2] in a line: CEETOX_H295R_PROG: CeeTox H295R High-throughput Steroidogenesis Assay for Progesterone (PROG) (AID 2283442).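 On AC50: human H295R adrenal cells primed with 10 µM forskolin before dosing.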 The note with it: actives raise or lower the signal. In a few lines: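 Progesterone read-out: HPLC-MS/MS on MTBE extracts of conditioned medium after 48 h chemical exposure of forskolin-primed (10 uM, 48 h) H295R cells. Gain or loss of signal was fitted relative to DMSO baseline.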

Read-out in experiment [3]: Tumor necrosis factor receptor superfamily member 6 (Homo sapiens) (UniProt P25445)
Description: LTEA_HepaRG_FAS: Life Technologies and Expression Analysis (LTEA) Assay for Fas cell surface death receptor (FAS) using HepaRG (AID 2283447). The following applies: mRNA level, 48 h; actives raise or lower the signal. In a few lines: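 FAS transcript level was measured by TaqMan qRT-PCR against three housekeeping genes after 48 h chemical exposure. Cells were HepaRG, 0.5% DMSO vehicle, with a top concentration of 100 uM and half-log dilutions over eight points, in duplicate.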

Read-out in experiment [4]: Fatty acid synthase (Homo sapiens) (UniProt P49327)
The experiment can be described thus: LTEA_HepaRG_FASN: Life Technologies and Expression Analysis (LTEA) Assay for Fatty Acid Synthase (FASN) using HepaRG (AID 2283448).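 On AC50: differentiated human HepaRG liver cells in serum-free induction medium.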 The following applies: mRNA level, 48 h; actives raise or lower the signal. In a few lines:
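HepaRG, 48 h exposure, 8-pt half-log series top 100 uM, 0.5% DMSO vehicle, duplicates. Readout: FASN transcript by Fluidigm qRT-PCR; housekeeping-normalized; bidirectional curve fit vs DMSO baseline.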

Read-out in experiment [5]: Cyclin D2 (CCND2), CCND2 (gene 894)
The experiment can be described thus: LTEA_HepaRG_CCND2: Life Technologies and Expression Analysis (LTEA) Assay for Cyclin D2 (CCND2) using HepaRG (AID 2283449). The note with it: mRNA level, 48 h; actives raise or lower the signal. In short, it runs like this:
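CCND2 transcript levels, quantified by qRT-PCR and normalised to three housekeeping genes, were fitted bidirectionally against 0.5% DMSO. HepaRG cultures were dosed 48 h in duplicate with an 8-point half-log series up to 100 uM.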

Read-out in experiment [6]: Cyclin Dependent Kinase Inhibitor 1A (CDKN1A), CDKN1A (gene 1026)
The experiment can be described thus: LTEA_HepaRG_CDKN1A: Life Technologies and Expression Analysis (LTEA) Assay for Cyclin Dependent Kinase Inhibitor 1A (CDKN1A) using HepaRG (AID 2283450). The note with it: mRNA level, 48 h; actives raise or lower the signal. In short, it runs like this: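 HepaRG, 48 h dosing, 8-pt half-log series from 100 uM top, 0.5% DMSO vehicle, duplicates. Readout: TaqMan qRT-PCR of CDKN1A transcript, housekeeping-normalized (ACTB, GAPDH, POLR2A). Up/down curve fit relative to DMSO.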

Read-out in experiment [7]: Cyclin D1 (CCND1), CCND1 (gene 595)
Description: LTEA_HepaRG_CCND1: Life Technologies and Expression Analysis (LTEA) Assay for Cyclin D1 (CCND1) using HepaRG (AID 2283451).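 On AC50: differentiated human HepaRG liver cells in serum-free induction medium.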 The note with it: mRNA level, 48 h; actives raise or lower the signal. In short, it runs like this:
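qRT-PCR (Fluidigm 96.96 array) read-out of transcript level, housekeeping-normalized (ACTB/GAPDH/POLR2A). HepaRG cells, 48 h chemical exposure, 8-point half-log series from 100 uM, 0.5% DMSO vehicle; gain or loss relative to DMSO baseline.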

Read-out in experiment [8]: catalase (CAT), CAT (gene 847)
Description: LTEA_HepaRG_CAT: Life Technologies and Expression Analysis (LTEA) Assay for catalase (CAT) using HepaRG (AID 2283452). The note with it: mRNA level, 48 h; actives raise or lower the signal. In short, it runs like this:
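Expression of CAT was quantified by TaqMan qRT-PCR with ACTB/GAPDH/POLR2A normalization after 48 h chemical exposure of HepaRG. Eight-point half-log series, top 100 uM, in 0.5% DMSO; gain or loss fitted against vehicle.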

Read-out in experiment [9]: flavin-containing dimethylaniline monooxygenases 3 (FMO3), FMO3 (gene 2328)
Description: LTEA_HepaRG_FMO3: Life Technologies and Expression Analysis (LTEA) Assay for flavin-containing dimethylaniline monooxygenases 3 (FMO3) using HepaRG (AID 2283453).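 On AC50: differentiated human HepaRG liver cells in serum-free induction medium.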 The following applies: mRNA level, 48 h; actives raise or lower the signal. In a few lines:
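Eight-point concentration-response in serum-free HepaRG cultures (top 100 uM, 0.5% DMSO, 48 h). Read-out: FMO3 mRNA level normalized to three endogenous control genes, fitted bidirectionally versus vehicle.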

Read-out in experiment [10]: Cytochrome P450 (CYP1A1), CYP1A1 (gene 1543)
Description: LTEA_HepaRG_CYP1A1: Life Technologies and Expression Analysis (LTEA) Assay for Cytochrome P450 (CYP1A1) using HepaRG (AID 2283454). The note with it: mRNA level, 48 h; actives raise or lower the signal. In a few lines: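 qRT-PCR read-out: CYP1A1 transcript normalized to three housekeeping genes, fitted bidirectionally against 0.5% DMSO vehicle baseline. Human HepaRG cells, 48 h chemical exposure, 8-point half-log series topping at 100 uM.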

Read-out in experiment [11]: CFLAR gene, CFLAR (gene 8837)
The experiment can be described thus: LTEA_HepaRG_CFLAR: Life Technologies and Expression Analysis (LTEA) Assay for CFLAR gene using HepaRG (AID 2283455). The note with it: mRNA level, 48 h; actives raise or lower the signal. In a few lines: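 Transcript level by qRT-PCR (normalized to ACTB, GAPDH and POLR2A) after 48 h chemical exposure of HepaRG cells, top concentration 100 uM with half-log steps, 0.5% DMSO vehicle, duplicates; fitted bidirectionally against DMSO baseline.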

Read-out in experiment [12]: Forkhead box O1 (FOXO1), FOXO1 (gene 2308)
The experiment can be described thus: LTEA_HepaRG_FOXO1: Life Technologies and Expression Analysis (LTEA) Assay for Forkhead box O1 (FOXO1) using HepaRG (AID 2283456). The note with it: mRNA level, 48 h; actives raise or lower the signal. In a few lines: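 FOXO1 transcript quantified by qRT-PCR after 48 h chemical exposure (top 100 uM, half-log steps, 0.5% DMSO) of HepaRG cells, housekeeping-normalized (ACTB/GAPDH/POLR2A). Changes fitted in both directions relative to vehicle.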

Experiment [13] is described as follows: CEETOX_H295R_TESTO: CeeTox H295R High-throughput Steroidogenesis Assay for Testosterone (TESTO) (AID 2283457). The note with it: actives raise or lower the signal. In short, it runs like this: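 Readout: testosterone quantified by HPLC-MS/MS (C18, ESI positive) after MTBE liquid-liquid extraction of culture medium. Cells were H295R, 48 h chemical exposure per OECD 456 with modifications. Gain or loss of signal fitted relative to DMSO.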

Read-out in experiment [14]: growth arrest and DNA damage 45 (GADD45A), GADD45A (gene 1647)
The experiment can be described thus: LTEA_HepaRG_GADD45A: Life Technologies and Expression Analysis (LTEA) Assay for growth arrest and DNA damage 45 (GADD45A) using HepaRG (AID 2283458). The following applies: mRNA level, 48 h; actives raise or lower the signal. In a few lines: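 HepaRG, 48 h exposure, 8 conc. (top 100 uM, half-log steps), 0.5% DMSO vehicle, duplicates. Read-out: qRT-PCR mRNA level, housekeeping-normalized (ACTB/GAPDH/POLR2A). Curves fit bidirectionally vs DMSO baseline.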

Read-out in experiment [15]: Forkhead box O3 (FOXO3), FOXO3 (gene 2309)
Description: LTEA_HepaRG_FOXO3: Life Technologies and Expression Analysis (LTEA) Assay for Forkhead box O3 (FOXO3) using HepaRG (AID 2283459). The note with it: mRNA level, 48 h; actives raise or lower the signal. In short, it runs like this:
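FOXO3 transcript measured by qRT-PCR (normalized to ACTB, GAPDH, POLR2A) after 48 h exposure of HepaRG cells in serum-free induction medium. Duplicates, eight half-log concentrations up to 100 uM, 0.5% DMSO; gain or loss fitted against DMSO.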

Read-out in experiment [16]: ABC Transporter (ABCC3), ABCC3 (gene 8714)
The experiment can be described thus: LTEA_HepaRG_ABCC3: Life Technologies and Expression Analysis (LTEA) Assay for ABC Transporter (ABCC3) using HepaRG (AID 2283462). The following applies: mRNA level, 48 h; actives raise or lower the signal. In a few lines: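 qRT-PCR read-out of ABCC3 transcript, normalized to three housekeeping genes (ACTB, GAPDH, POLR2A), after 48 h chemical exposure of human HepaRG cells. Eight half-log concentrations, highest 100 uM, in 0.5% DMSO; gain or loss fitted relative to DMSO baseline.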

Read-out in experiment [17]: ABC Transporter (ABCB11), ABCB11 (gene 8647)
The experiment can be described thus: LTEA_HepaRG_ABCB11: Life Technologies and Expression Analysis (LTEA) Assay for ABC Transporter (ABCB11) using HepaRG (AID 2283463). The note with it: mRNA level, 48 h; actives raise or lower the signal. In a few lines:
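ABCB11 transcript levels quantified by TaqMan qRT-PCR against three housekeeping genes after 48 h chemical exposure of HepaRG cultures. Concentrations up to 100 uM in half-log steps, 0.5% DMSO vehicle; both induction and suppression scored.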

Read-out in experiment [18]: ABC Transporter (ABCC2), ABCC2 (gene 1244)
The experiment can be described thus: LTEA_HepaRG_ABCC2: Life Technologies and Expression Analysis (LTEA) Assay for ABC Transporter (ABCC2) using HepaRG (AID 2283464). The following applies: mRNA level, 48 h; actives raise or lower the signal. In short, it runs like this: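 qRT-PCR (TaqMan, Fluidigm array) read-out of ABCC2 mRNA, normalized to three housekeeping genes. Differentiated HepaRG cells were treated 48 h in serum-free induction medium with 8-point half-log series from 100 uM in 0.5% DMSO; curves fitted bidirectionally relative to DMSO.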

Chain of Fatty acid synthase (Homo sapiens) (P49327 whole entry, looked up): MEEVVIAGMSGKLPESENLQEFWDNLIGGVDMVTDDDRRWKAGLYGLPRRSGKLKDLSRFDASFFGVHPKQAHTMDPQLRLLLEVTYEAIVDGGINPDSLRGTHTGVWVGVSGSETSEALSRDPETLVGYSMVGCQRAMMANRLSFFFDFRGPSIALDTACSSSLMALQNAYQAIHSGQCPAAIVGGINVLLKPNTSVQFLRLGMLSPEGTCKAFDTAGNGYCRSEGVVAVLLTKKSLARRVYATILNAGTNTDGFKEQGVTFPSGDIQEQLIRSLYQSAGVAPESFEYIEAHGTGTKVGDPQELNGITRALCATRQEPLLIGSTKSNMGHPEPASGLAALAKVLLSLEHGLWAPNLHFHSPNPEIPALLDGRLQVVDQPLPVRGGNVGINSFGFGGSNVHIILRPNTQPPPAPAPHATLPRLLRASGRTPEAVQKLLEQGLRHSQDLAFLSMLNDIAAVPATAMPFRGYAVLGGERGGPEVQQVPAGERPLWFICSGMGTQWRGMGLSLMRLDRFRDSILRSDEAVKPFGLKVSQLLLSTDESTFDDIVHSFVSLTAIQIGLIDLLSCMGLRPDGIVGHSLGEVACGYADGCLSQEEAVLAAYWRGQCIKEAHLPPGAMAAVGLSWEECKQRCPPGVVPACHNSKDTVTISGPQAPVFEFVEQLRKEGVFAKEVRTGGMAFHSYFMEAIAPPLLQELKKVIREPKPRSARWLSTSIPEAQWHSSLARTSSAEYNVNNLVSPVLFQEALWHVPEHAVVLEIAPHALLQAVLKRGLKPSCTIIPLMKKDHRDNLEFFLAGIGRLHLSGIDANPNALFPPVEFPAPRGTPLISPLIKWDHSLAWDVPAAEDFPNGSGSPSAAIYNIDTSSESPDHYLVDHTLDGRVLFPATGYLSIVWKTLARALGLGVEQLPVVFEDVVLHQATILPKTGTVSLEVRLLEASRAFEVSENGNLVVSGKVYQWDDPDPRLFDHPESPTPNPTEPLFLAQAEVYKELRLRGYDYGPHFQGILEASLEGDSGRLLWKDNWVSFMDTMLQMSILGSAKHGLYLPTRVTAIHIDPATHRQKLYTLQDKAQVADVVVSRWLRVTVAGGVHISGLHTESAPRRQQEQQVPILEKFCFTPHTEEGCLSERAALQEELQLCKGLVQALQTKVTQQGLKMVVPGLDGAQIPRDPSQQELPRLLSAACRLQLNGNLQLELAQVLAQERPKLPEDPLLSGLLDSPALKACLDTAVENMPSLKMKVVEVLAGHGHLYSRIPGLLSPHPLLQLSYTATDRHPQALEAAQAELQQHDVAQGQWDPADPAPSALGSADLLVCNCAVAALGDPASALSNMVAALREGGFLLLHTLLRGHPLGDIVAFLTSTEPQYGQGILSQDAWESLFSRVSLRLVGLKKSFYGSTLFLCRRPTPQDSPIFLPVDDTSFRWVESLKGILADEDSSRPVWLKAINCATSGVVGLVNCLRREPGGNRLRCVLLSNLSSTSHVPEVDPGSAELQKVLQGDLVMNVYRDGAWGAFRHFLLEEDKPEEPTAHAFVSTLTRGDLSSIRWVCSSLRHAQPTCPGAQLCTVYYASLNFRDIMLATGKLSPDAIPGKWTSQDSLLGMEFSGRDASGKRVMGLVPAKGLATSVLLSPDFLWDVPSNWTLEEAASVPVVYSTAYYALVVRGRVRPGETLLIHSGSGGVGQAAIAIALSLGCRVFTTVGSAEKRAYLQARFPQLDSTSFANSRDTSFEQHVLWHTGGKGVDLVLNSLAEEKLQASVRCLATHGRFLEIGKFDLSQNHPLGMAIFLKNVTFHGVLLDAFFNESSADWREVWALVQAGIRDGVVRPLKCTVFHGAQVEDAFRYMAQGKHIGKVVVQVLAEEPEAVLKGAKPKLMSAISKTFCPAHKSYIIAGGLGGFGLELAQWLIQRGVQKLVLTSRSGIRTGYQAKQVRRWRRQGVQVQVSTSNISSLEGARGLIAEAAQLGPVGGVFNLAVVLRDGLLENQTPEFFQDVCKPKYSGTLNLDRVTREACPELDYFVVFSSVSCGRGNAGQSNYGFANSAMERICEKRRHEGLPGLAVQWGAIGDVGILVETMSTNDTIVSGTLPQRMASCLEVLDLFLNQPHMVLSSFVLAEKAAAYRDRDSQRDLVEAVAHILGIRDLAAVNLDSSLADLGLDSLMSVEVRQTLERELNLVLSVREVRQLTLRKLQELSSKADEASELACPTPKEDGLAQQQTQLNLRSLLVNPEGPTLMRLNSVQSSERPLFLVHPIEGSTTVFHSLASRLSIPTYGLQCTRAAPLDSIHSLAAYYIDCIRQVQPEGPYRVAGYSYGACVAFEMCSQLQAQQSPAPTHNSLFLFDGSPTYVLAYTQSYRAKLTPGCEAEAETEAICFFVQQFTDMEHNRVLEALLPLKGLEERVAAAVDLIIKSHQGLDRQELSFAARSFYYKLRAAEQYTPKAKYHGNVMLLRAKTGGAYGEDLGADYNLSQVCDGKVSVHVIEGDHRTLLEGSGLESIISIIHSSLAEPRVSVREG

The term AC50 denotes the midpoint of the concentration-response curve, whichever way the signal moves. For the compound `N#CC(CCc1ccc(Cl)cc1)(Cn1cncn1)c1ccccc1` (configuration not stated), the compound was called inactive in experiment [1], in experiment [5], in experiment [11], in [13] and in experiment [15]. The AC50 in experiment [2] was 0.627 µM (active); in [3], 76.1 µM (active); in experiment [4] it was 91.1 µM (active); in [6], 60.9 µM (active); in experiment [7] it was 71.5 µM (active); in [8], 54.5 µM (active). For the same compound, the AC50 is 72.9 µM (active) in experiment [9]; 9.8 µM (active) in experiment [10]; 77.8 µM (active) in experiment [12]; 74.7 µM (active) in [14]; 12.5 µM (active) in [16]; 72.3 µM (active) in [17]. Also, in experiment [18], the AC50 was 50 µM (active).
For `Cc1cc(Cl)ccc1OCC(=O)O`, the compound was classed as inactive in experiment [2], in experiment [3], in experiment [4], in experiment [5], in [6] and in experiment [7]. Also, the outcome in [8], in [9], in [11], in experiment [12], in [13] and in experiment [14] was inactive. For the same compound, the compound was classed as inactive in experiment [15], in experiment [16] and in experiment [18]. The AC50 in experiment [10] and in [17] was 50 µM (active) throughout.
Take `Cc1c(F)c(F)c(COC(=O)C2C(/C=C(\Cl)C(F)(F)F)C2(C)C)c(F)c1F` (configuration not stated): the call in experiment [1], in experiment [2], in [3], in experiment [4], in experiment [5] and in experiment [6] was inactive. Moreover, the compound was called inactive in experiment [7], in [8], in experiment [9], in [11], in experiment [12] and in experiment [14]. Moreover, the outcome in experiment [15], in [16] and in experiment [18] was inactive. The AC50 in experiment [10] and in experiment [17] was 50 µM (active) throughout.
